Structures are written as SMILES. The campaign covered roughly 300,000 compounds. About 2,500 (0.83%) were called active. Many of the other results were omitted from the sample, so actives are more common in it than they were. Values without a mark were called inactive. No stated cut-off is given here; in the data, active means inhibition above about 60%; inconclusive means no clear call, values can overlap the other calls; inactive means below that.

The nature of this assay: MLPCN primary screen, SNCA 5' untranslated region (AID 1813).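 Further: H4 neuroglioblastoma cells stably carrying SNCA 5'UTR luciferase fusion; 0% = DMSO wells and 100% = positive control.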 The following applies: alpha-synuclein 5'UTR reporter, inhibitor activity; active compounds read high; tested at 7.5 µM.
Usually inhibition stands for the change of the read-out against control, counted positive when it falls. Consider `CCOC(=O)CSC1=C(C#N)C(c2ccco2)C(C(=O)OCc2ccccc2)=C(C)N1` (stereo unspecified), for which the inhibition was 10.5%.
As for `COc1cccc(/C=N/Nc2cc(C)nc(-c3ccccc3O)n2)c1O`, the inhibition was 82.8% (active).
As to `COCCNc1nc(N)c([N+](=O)[O-])c(N2CCCCCC2)n1`, the inhibition is 17.3%.
Turning to `COc1ccc(CN(C)C(C)C(=O)NC2CCCc3ccccc32)cc1` (stereo unspecified), the inhibition is 8.59%.
As for `O=C(/C=C/c1cccc([N+](=O)[O-])c1)N1CCN(Cc2ccccc2)CC1`, the inhibition was -15.7%.
As to `C=CCOc1ccc(/C=C/C(=O)OCC(=O)NC(C)c2ccc(F)cc2)cc1` (stereo unspecified), the inhibition is 5.96%.
With `O=C(C1CCCO1)N1CCC(c2nc3ccccc3[nH]2)CC1` (stereo unspecified), the inhibition was -15.4%.
For the compound `O=C(O)CCn1c(SCc2cc(=O)n3ccccc3n2)nc2ccsc2c1=O`, the inhibition is -7.14%.
For `Oc1cccc(/C=N/Nc2ccc(Cl)nn2)c1O`, the inhibition is -6.82%.
Take `Cc1nc(-c2nnc(SCC(=O)Nc3cc(C(F)(F)F)cc(C(F)(F)F)c3)n2C)cs1`: the inhibition is 15.6%.
As for `O=C(Cc1ccc(-n2c(=O)c3sccc3n(Cc3ccc(F)cc3)c2=O)cc1)NCc1ccco1`, the inhibition was 11.3%.
In the case of `Cc1nc2c(c(C)nn2-c2ccccc2)c(C)c1C`, the inhibition was -0.524%.
For `CN1CCN(C2Cc3ccc(Cl)cc3Sc3ccc(F)cc32)CC1` (stereo unspecified), the inhibition is 104% (active).
The value for `CC(N)C12CC3CC(CC(O)(C3)C1)C2` (stereo unspecified) was 11.6%; that for `Fc1ccc(-n2c(Cc3ccccc3)nnc2SCc2nc(-c3ccc(Cl)cc3)no2)cc1` was -3.62%.
As for `Brc1ccc2c(c1)[C@H]1OCC[C@H]1[C@@H](c1cccs1)N2`, the inhibition is 72.2% (active).
As for `CCCC[C@@H]1CN=C(N)N1CCc1cccc(F)c1`, the inhibition is -1.65%.
With `COc1ccc(C)c(Cn2c(-c3nonc3N)nc3ccccc32)c1`, the inhibition was 76.2% (active).
As for `Cc1ccc(NC(=O)OCc2cncs2)cc1`, the inhibition was -112%.
As to `COc1ccc2c(C(=O)c3ccc(C)cc3)n(CCC(N)=O)[n+]([O-])c2c1`, the inhibition was -21.1%.
On to `Cc1ccc2c(c1)NCC(C(=O)NC1CCC(C)CC1)O2` (stereo unspecified), for which the inhibition is -67.9%.
Take `Cc1ccc(C(=O)O)cc1NC(=O)c1ccc(Cn2nc(C)c(Cl)c2C)o1`: the inhibition is -17.2%.
For the compound `COc1cc2c(cc1OC)/C(=C/C(=O)c1ccc(NC(C)=O)cc1)NCC2`, the inhibition is 22.9%.
Consider `CC(C)(C)C(=O)Nc1ccc(-c2cn3cccnc3n2)cc1`, for which the inhibition is -130%.
Take `COc1ccc(S(=O)(=O)N2CCC(C(=O)NCCC(=O)NCc3cccc(OC)c3)CC2)cc1`: the inhibition is 11.4%.
`O=C1c2ccccc2C(=O)N1Cc1cc(-c2ccccc2Cl)no1`: the inhibition was 15.2%.
With `CCCc1cc(=O)[nH]c(SCC(=O)OCc2ccccc2)n1`, the inhibition was 13.7%.
For the compound `O=C(CNCc1ccc(F)cc1)Nc1ccccc1-c1ccccc1`, the inhibition is 16.3%.
Next, `CCOC(=O)c1ccc(NNC(C)=O)c([N+](=O)[O-])c1`: -28%; `COc1ccc(/C=C2\SC(=S)N(CCC(=O)Nc3ccccn3)C2=O)cc1OC`: 28.8%; `COc1ccc2c(c1)CCNC2Cc1ccc(OC)c(O)c1` (stereo unspecified): 11.8%.
In the case of `N#Cc1cnn2cc(CCN3CCOCC3)c(-c3ccc(F)cc3)nc12`, the inhibition was 17%.
For `Cc1nn(CC(=O)Nc2nc3ccccc3s2)c(C)c1[N+](=O)[O-]`, the inhibition is 5.8%.
For the compound `CCOC(=O)c1nnn2c3ccccc3c(=O)n(C)c12`, the inhibition is -5.14%.
`O=C(C1CC1)N1N=C(c2ccc(Br)cc2)CC1(O)C(F)(F)F` (stereo unspecified): the inhibition is -12.3%.
As to `COc1ccccc1C(=O)NNC(=O)CCN1C(=O)/C(=C\c2ccccc2)SC1=S`, the inhibition is 8.03%.
As for `O=C(NCc1ccccc1)c1onc(CSc2nc3ccccc3[nH]2)c1C(=O)NCc1ccccc1`, the inhibition was 21.2%.
The value for `CC(=O)c1ccc(NC(=O)CCc2nnc3ccc(NCc4ccco4)nn23)cc1` was -95.3%; that for `CCCOc1ccc(C(=O)CCC(=O)OC(C)C(=O)Nc2ccc(NC(C)=O)cc2)cc1` (stereo unspecified) was -18.6%; that for `Cc1nc2ccccc2nc(=O)c1NNc1ccc([N+](=O)[O-])cc1` was -109%.
As for `CCOC(=O)C(C)Oc1cccc2c(=O)n(CC(=O)NCCc3ccc(OC)c(OC)c3)ccc12` (stereo unspecified), the inhibition is 12.9%.
Take `O=c1c2cc(-c3ccccc3)sc2nc2n1N=C(c1cccs1)CS2`: the inhibition was -105%.
With `CCN(CC)c1ccc(/C=N/NC(=O)c2cnccn2)c(O)c1`, the inhibition is 72.3% (active).
Regarding `COc1ccc(C)cc1N(CC(=O)N1CCCC1)S(=O)(=O)c1ccccc1`, the inhibition is -6.96%.
As to `C/C(=N\NC(=O)Cc1ccc(Cl)cc1)c1ccccn1`, the inhibition is 85.6% (active).
Regarding `CCC(=O)NC(Nc1nc2ccc(C)cc2s1)(C(=O)OC)C(F)(F)F` (stereo unspecified), the inhibition is 13%.
`Cc1oc(-c2ccccc2Cl)[n+]([O-])c1C`: the inhibition was 34.1%.
Regarding `O=S(=O)(c1ccc(Br)cc1)N1CCC(c2nc3ccccc3[nH]2)CC1`, the inhibition is 78.3% (active).
Regarding `O=C(COC(=O)c1ccc(NS(=O)(=O)c2cccs2)cc1O)Nc1ccc(F)cc1`, the inhibition is 7.94%.
Turning to `O=C(COC(=O)Cn1[nH]c(=O)c2ccccc2c1=O)Nc1c(Cl)cccc1C(F)(F)F`, the inhibition was 4.65%.
In the case of `COc1cc2cc(C(=O)N/N=C/c3cccc(OC)c3OC)[nH]c2cc1OC`, the inhibition was 22.3%.
Consider `Cc1cc(NC(=O)C(C)N2C(=O)c3ccccc3S2(=O)=O)no1` (stereo unspecified), for which the inhibition is -18.2%.
`CCOc1ccc(CC(=O)NCCS(=O)(=O)N2CCN(c3ccccc3)CC2)cc1`: the inhibition is 13.9%.
With `CCOC(=O)N1CCN(S(=O)(=O)c2ccc(C(=O)Nc3ccc(F)cc3F)cc2)CC1`, the inhibition is 69.5% (active).
On to `CC(=O)Nc1ccc(NC(=O)CCCNC(=O)c2ccc(Cl)cc2)cc1`, for which the inhibition is 19.3%.
For the compound `OCCCNc1nc(-c2ccccc2)c2cc(Cl)ccc2n1`, the inhibition is 30.4%.
`CCc1ccc2c(c1)C1(NN=C(c3ccccc3)S1)C(=O)N2` (stereo unspecified): the inhibition was 71.7% (active).
As to `COc1ccc(NC(=O)C(C)SCc2ccccc2)cc1` (stereo unspecified), the inhibition is -18.2%.
The value for `CCOC(=O)N1CCN(S(=O)(=O)c2ccc(Br)cc2)CC1` was -14.3%; that for `COc1cc2ccccc2cc1C(=O)Nc1nc(C)c(C(C)=O)s1` was -106%; that for `O=C(c1ccc(F)cc1)N1CCC(n2nnc3ccccc32)CC1` was 6.11%.
With `CC(=O)Nc1ccc(N2C(=O)C3C4CC(=O)C(c5ccccc54)C3C2=O)cc1` (stereo unspecified), the inhibition is 17.3%.
Turning to `CCN1CCN(CC(=O)c2cc(OC)c(OC)c(OC)c2)CC1`, the inhibition is -44%.
Consider `O=C(NCCN1C(=O)C2C3C=CC(C3)C2C1=O)Nc1ccccn1` (stereo unspecified), for which the inhibition was -5.4%.
On to `CCc1cc(-c2nnc(SCC(=O)NC3CC3)n2C)cs1`, for which the inhibition is -4.18%.
Next, `COc1cc(/C=N/N=C(\N)c2nonc2N)cc(OC)c1OC`: -18.9%; `COC(=O)c1sc(NC(=O)c2ccc(OC)cc2OC)nc1C`: 101% (active); `CC(=O)Nc1nc2ccccc2n1Cc1ccc(C)cc1`: 48.2%.
On to `CC(C)c1ccc(Cc2nnc(NCCCO)[nH]c2=O)cc1`, for which the inhibition was -13.1%.
In the case of `O=C(N/N=C/c1ccc(OC(=O)c2ccccc2Cl)cc1)c1ccc(O)cc1`, the inhibition is -1.64%.
On to `CCCOc1ccccc1C1CC(=O)Nc2cc3c(cc21)OCO3` (stereo unspecified), for which the inhibition was 111% (active).
With `CCOc1ccc2nc(N(CCN(C)C)C(=O)c3ccc4ccccc4c3)sc2c1`, the inhibition is -8.13%.
The value for `COc1ccc(-c2cn(-c3ccc(OC)cc3)c(=S)[nH]2)cc1` was -129%.
As to `CCCN(CC(=O)Nc1ccc(OC)c(OC)c1)CC(=O)Nc1ccc(F)c(F)c1F`, the inhibition was 3.66%.
For `CN(C)CCCN(C(=O)c1ccc(S(=O)(=O)N2CCCc3ccccc32)cc1)c1nc2ccc(F)cc2s1`, the inhibition is 74.2% (active).
For `Cc1ccc(C2CC(=O)NC(SCC(=O)OCc3ccccc3)=C2C#N)o1` (stereo unspecified), the inhibition was -11.5%.
In the case of `Cc1cc(OC(=O)c2ccccc2Cl)ccc1N1C(=O)CCC1=O`, the inhibition is -3.87%.
On to `O=C(Oc1cccc(N2C(=O)C3C4c5ccccc5C(c5ccccc54)C3C2=O)c1)c1ccco1` (stereo unspecified), for which the inhibition is 2.5%.
Regarding `CCOc1cc2[nH]c(=S)n(Cc3ccc(C(=O)NCCOC)cc3)c(=O)c2cc1OCC`, the inhibition was 13.8%.
Next, `C(=N\Nc1ccc2ccccc2n1)/c1ccc2c(c1)OCO2`: 88.2% (active); `NS(=O)(=O)c1cccnc1Nc1cccc(Cl)c1`: -2.47%; `CNC(=O)C(=O)N/N=C/c1ccccn1`: 10.9%.
Next, `Brc1ccc2nc(N3CCCC3)sc2c1`: -105%; `Cc1ccc(/C=C2\CCn3c2nc2cc(C(=O)O)ccc2c3=O)c(C)c1`: -20%.
Turning to `CCN1CCN(c2cc3nc(C)n(Cc4ccccc4)c(=O)c3cc2NC(=O)c2ccccc2F)CC1`, the inhibition was 65.1% (active).
Next, `CC(=O)NN1C(=O)c2ccccc2NC1c1ccccc1` (stereo unspecified): 19.3%; `COC(=O)C1=C(C)NC(=O)CC1c1ccccc1OC` (stereo unspecified): 2.02%.
Turning to `CSc1cc(C)n(-c2ccccc2C)c(=S)c1C(C)=O`, the inhibition was -18%.
Regarding `CCOC(=O)C1=C(c2ccc(OC)cc2)C(=O)c2ccccc2C1=O`, the inhibition is -17.2%.
For `COC(=O)c1sccc1NC(=O)COc1ccc(Cl)cc1`, the inhibition is -35.3%.
Next, `COc1ccc(S(=O)(=O)NCC(c2ccc(C)cc2)N2CCN(C)CC2)cc1OC` (stereo unspecified): -8.67%.
For `Cc1onc(-c2ccccc2Cl)c1C(=O)N(Cc1ccc(N(C)C)cc1)C(C)C`, the inhibition is 73.1% (active).
As for `Nc1nonc1-n1nnc(C(=O)N/N=C/c2ccccc2O)c1CN1CCCC1`, the inhibition was 14.3%.
Next, `COc1ccc(/C=C/C(=O)Nc2ccc(C34CC5CC(CC(O)(C5)C3)C4)cc2)cc1OC`: 76.5% (active).
The value for `Nc1nonc1-n1nnc(C(=O)N/N=C/c2cc(Br)ccc2O)c1CSC1=NCCS1` was 94.1% (active).
Regarding `CSc1nnc2ccc(-c3ccc(C)cc3)nn12`, the inhibition was 16.4%.

Source of the values: PubChem BioAssay AID1813 (Broad Institute, 2009).
